KCNQ2 pot: potentiators of rat KCNQ2 potassium channel | actives 0.54% (n = 310,000) | CHO-K1 KCNQ2, FluxOR thallium flux fluorescence; stronger effect = higher value | O88943 | B-score at 10 µM | AID 2239;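 active means fluorescence ratio B-score at least 3 SD of library B-scores, with initial fluorescence B-score within 3 of them, cut at about 5.3 in these data; same plate scores as AID 2156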;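 further: B-score of peak minus minimum over baseline fluorescence ratio after K+ and Tl+ stimulus; positive B-score means potentiation of KCNQ2 with more thallium influx and brighter signal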
Target sequence (O88943 whole entry, looked up): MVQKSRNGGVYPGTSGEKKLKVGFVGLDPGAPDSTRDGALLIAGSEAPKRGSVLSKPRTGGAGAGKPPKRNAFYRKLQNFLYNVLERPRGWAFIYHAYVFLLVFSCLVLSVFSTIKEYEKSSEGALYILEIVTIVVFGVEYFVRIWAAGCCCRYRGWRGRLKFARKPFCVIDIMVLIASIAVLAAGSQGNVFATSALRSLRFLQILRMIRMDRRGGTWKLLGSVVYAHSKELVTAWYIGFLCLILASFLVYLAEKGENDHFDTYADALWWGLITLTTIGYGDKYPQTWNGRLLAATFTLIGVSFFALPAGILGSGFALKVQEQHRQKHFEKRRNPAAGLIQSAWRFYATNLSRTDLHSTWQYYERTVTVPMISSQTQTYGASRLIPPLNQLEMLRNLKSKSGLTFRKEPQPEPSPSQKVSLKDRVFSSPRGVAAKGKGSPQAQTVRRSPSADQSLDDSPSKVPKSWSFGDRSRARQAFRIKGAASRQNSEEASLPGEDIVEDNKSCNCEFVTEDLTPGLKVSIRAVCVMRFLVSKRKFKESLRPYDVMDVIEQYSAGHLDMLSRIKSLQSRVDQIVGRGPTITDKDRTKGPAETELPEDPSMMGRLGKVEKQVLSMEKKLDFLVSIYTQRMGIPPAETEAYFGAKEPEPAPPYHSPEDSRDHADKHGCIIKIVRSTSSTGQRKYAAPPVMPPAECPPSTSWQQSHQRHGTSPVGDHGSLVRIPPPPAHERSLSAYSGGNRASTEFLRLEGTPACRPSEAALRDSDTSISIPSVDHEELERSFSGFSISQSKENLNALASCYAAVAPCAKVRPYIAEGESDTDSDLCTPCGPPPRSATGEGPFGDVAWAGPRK
KCNQ2 inh: blocks the rat KCNQ2 potassium channel; actives 1.1% (n = 310,000); CHO-K1 KCNQ2, FluxOR thallium flux, 20 min; stronger effect = lower value; B-score at 10 µM; O88943;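 active means fluorescence ratio B-score at most minus 3 library SDs, with starting brightness B-score within 2 library SDs, cut at about -5.5 in these data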
Kir21 conf inh: confirmation of mouse Kir2.1 potassium channel inhibitors; Tl flux remaining, % of negative control (stronger effect = lower value), % at 10 µM; actives 41% (n = 2,300); shares compounds with KCNQ2 pot; AID 2032; Kir2.1-expressing cells, FluxOR thallium flux fluorescence; stronger effect = lower value;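 active means Primary-screen hit whose thallium flux fell at least 3 control SD below untreated wells in both duplicates, with normal baseline fluorescence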
HEK293 Tl flux: parental HEK293 activity in Kir2.1 inhibitor counter-screen. shares compounds with KCNQ2 pot. parental HEK293 cells, FluxOR thallium flux fluorescence; 0% = unstimulated blank wells. FluxOR signal as % of negative control (100 = no effect), % at 10 µM. actives 19% (n = 2,300);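 active means dye signal at least 3 control SD above or below untreated wells in both duplicates, raw fluorescence within 3, either direction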;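 further: percent is based on the flux ratio of peak minus minimum fluorescence over baseline F0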
CHO-K1 Tl ctr: parental CHO-K1 activity in KCNQ2 potentiator counter-screen; shares compounds with KCNQ2 pot; parental CHO-K1 cells, FluxOR thallium flux fluorescence; zero = vehicle mean+3SD, 100% = vehicle-minus-blank window; activity increase over 3SD of controls, % at 10 µM; actives 43% (n = 1,200); AID 2282;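 active means signal rise of at least 3 SD above the untreated control mean, in both duplicate wells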;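 further: counter screen of KCNQ2 potentiator hits so any rise reflects channel-independent effects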
KCNQ1 pot spec: human KCNQ1 counter-target activity of KCNQ2 potentiators; actives 28% (n = 1,200); activation over 3SD threshold, % at 10 µM; shares compounds with KCNQ2 pot; CHO KCNQ1 stable, FluxOR thallium flux fluorescence; beyond 3SD, as % of vehicle-control signal;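 active means fluorescence ratio rise of at least 3 SD of vehicle wells above their mean, in both replicate wells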
KCNQ2 pot conf: confirmation of rat KCNQ2 potassium channel potentiators; shares compounds with KCNQ2 pot; CHO-KCNQ2 cells, FluxOR thallium flux fluorescence; potentiation, less the hit threshold, % at 10 µM; actives 68% (n = 1,200);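 active means fluorescence ratio rising 3 SD or more over the vehicle control mean in both replicates, plus primary screen hit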;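 further: peak minus minimum thallium fluorescence divided by baseline after K/Tl stimulus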
Kir2-1 sel: mouse Kir2.1 off-target activity of KCNQ2 potentiators | shares compounds with KCNQ2 pot | HEK293 Kir2.1, FluxOR thallium flux fluorescence | activity over 3SD threshold, % at 10 µM | actives 2% (n = 1,200);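 active means fluorescence ratio rise of at least 3 SD above the vehicle-control mean, seen in both replicates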
KCNQ2 W236L MoA: KCNQ2 potentiators acting on retigabine-insensitive rat KCNQ2 W236L mutant; AID 2558; CHO KCNQ2-W236L, automated patch clamp current; current increase over 3SD of negative controls (%), stronger effect = higher value, % at 25 µM; actives 10% (n = 940); shares compounds with KCNQ2 pot;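 active means current increase at least 3 SD of the untreated controls above them in both duplicate recordings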
Of the large screens only hits and unclear results are named; the others gave an inactive call (follow-up assays come after a bar, where shown); ! = a repeat was not active. Compounds with a hit are over-represented: about 1.6% of the library has one in this group of screens.

O=C(OCC#CCSc1nnc(-c2ccccc2)o1)c1cccs1	none (no result: KCNQ2 pot)
COc1ccc(Nc2ncnc3ccc(C)cc23)cc1	none | Kir21 conf inh 52.5% | HEK293 Tl flux 168.0%
COc1ccccc1NC(=O)c1c(N=Cc2ccccc2O)cnn1C	KCNQ2 pot 12 | Kir21 conf inh inactive | HEK293 Tl flux inactive | CHO-K1 Tl ctr 47 | KCNQ1 pot spec 64 | KCNQ2 pot conf inactive | Kir2-1 sel inactive
Cc1c(C(=O)N/N=C/c2cccs2)nnn1-c1nonc1N	none
Cc1ccc(C(=O)Nc2cccc(C(F)(F)F)c2)cc1NC(=O)c1csc(-c2ccncc2)n1	none (no result: KCNQ2 pot)
CCOC(=O)C(=O)Nc1nc(-c2ccccc2)c(-c2ccccc2)o1	none (no result: KCNQ2 pot)
O=C1C=CC(=O)C(C2=C3C(=O)N(CCc4ccccc4)CC(=O)N3CCC2)=C1	none | Kir21 conf inh 69% | HEK293 Tl flux 69%
Cc1ccc(C2C(C#N)=C(N)OC3=C2C(=O)CCC3)s1 (stereo not given)	KCNQ2 pot 6.5 | Kir21 conf inh inactive | HEK293 Tl flux inactive | CHO-K1 Tl ctr inactive | KCNQ1 pot spec 3.7 | KCNQ2 pot conf 1.5 | Kir2-1 sel inactive | KCNQ2 W236L MoA inactive
Cc1nnc2n(-c3ccccc3)c(=O)c3c4c(sc3n12)COC(C(C)C)C4 (stereo not given)	none
CSc1cccc(NC(=S)Nc2cc(C)ccc2C)c1	none (no result: KCNQ2 pot)
Cc1ccc(CNc2ncc(-c3ccc4c(c3)OCO4)n2C)cc1	KCNQ2 inh -6 | Kir21 conf inh 22% | HEK293 Tl flux inactive
S=c1[nH]c2cc(Cl)ccc2s1	KCNQ2 pot 18.2 | Kir21 conf inh inactive | HEK293 Tl flux 552.5% | CHO-K1 Tl ctr 10.3 | KCNQ1 pot spec inactive | KCNQ2 pot conf 54.0 | Kir2-1 sel 2.3 | KCNQ2 W236L MoA inactive
Cc1cccc(OCC(O)CN2CCNCC2)c1 (stereo not given)	none
CCN(CC(=O)Nc1ccc(NC(C)=O)cc1)C(=O)CN1C(=O)NC2(CCCC2)C1=O	none (no result: KCNQ2 pot)
NC(=O)c1sc2nc(N3CCCCC3)c3c(c2c1N)CCCC3	KCNQ2 pot 6.7 | Kir21 conf inh inactive | HEK293 Tl flux inactive | CHO-K1 Tl ctr 10 | KCNQ1 pot spec inactive | KCNQ2 pot conf inactive | Kir2-1 sel inactive | KCNQ2 W236L MoA inactive
CN(C)c1ccc(S(=O)(=O)N2CCCCC2)cc1NC(=O)COc1ccccc1F	none (no result: KCNQ2 pot)
Cn1c(N)c(C(=O)COC(=O)C2=NNC(=O)CC2)c(=O)n(C)c1=O	none
Cc1cccc(OCC(O)Cn2c(=N)n(Cc3ccccc3)c3ccccc32)c1 (stereo not given)	none (no result: KCNQ2 pot) | Kir21 conf inh 32% | HEK293 Tl flux inactive
CC1(CCC(=O)N2CCCC(N3CCN(c4ccc(F)cc4)CC3)C2)CC1 (stereo not given)	none
O=C(CC12CC3CC(CC(C3)C1)C2)NC(Cc1ccccc1)C(=O)O (stereo not given)	none
Cn1c(=O)c2sccc2n(Cc2cccc(Br)c2)c1=O	none
CCCn1c(=S)[nH]c2sc3c(c2c1=O)CCCC3	KCNQ2 pot 10 | Kir21 conf inh inactive | HEK293 Tl flux 342% | CHO-K1 Tl ctr inactive | KCNQ1 pot spec 40 | KCNQ2 pot conf 27 | Kir2-1 sel inactive | KCNQ2 W236L MoA inactive
O=C(Nc1cc(S(=O)(=O)N2CCOCC2)ccc1OCC(F)(F)F)C1=COCCO1	none
O=C(Nc1cccc(F)c1)c1ccc(Br)o1	none
O=C(Nc1nnc(-c2ccc(Br)cc2)o1)c1ccco1	KCNQ2 pot 16.5 | Kir21 conf inh inactive | HEK293 Tl flux inactive | CHO-K1 Tl ctr inactive | KCNQ1 pot spec inactive | KCNQ2 pot conf 18.8 | Kir2-1 sel inactive | KCNQ2 W236L MoA inactive
N#C/C(=N\Nc1cccc(C(F)(F)F)c1)C(=O)c1csc(-c2cccnc2)n1	KCNQ2 pot 6.38 | Kir21 conf inh inactive | HEK293 Tl flux 69.5% | CHO-K1 Tl ctr 18.7 | KCNQ1 pot spec inactive | KCNQ2 pot conf inactive | Kir2-1 sel inactive
CCN1CCN(c2cc(C(C)C)nc3c(-c4ccccc4)c(C)nn23)CC1	none (no result: KCNQ2 pot) | Kir21 conf inh 60% | HEK293 Tl flux inactive
COc1cc(Br)c(/C=C/c2ccc3cccc(O)c3n2)cc1OC	none
COc1ccc(OCC(=O)Nn2c(-c3cccc(OC)c3)nc3ccccc3c2=O)cc1	none (no result: KCNQ2 pot)
COc1ccc(C(=O)Nn2c(SCC(=O)c3ccccc3)nc3ccccc3c2=O)cc1	none (no result: KCNQ2 pot)
CN(c1nc2ccccc2[nH]c1=O)C1CCCCC1	none (no result: KCNQ2 pot)
O=C(CN1C(=O)c2ccccc2C1=O)Nc1ccc(Cl)cn1	none
CC(OC(=O)Cc1c[nH]c2ccccc12)C(=O)Nc1ccccc1F (stereo not given)	none
CSCCC(NC(=O)c1ccccc1Cl)C(=O)N1CCC1 (stereo not given)	none
CC1CN(S(=O)(=O)N2CCOCC2)CCN1S(=O)(=O)N1CCOCC1 (stereo not given)	none
COc1ccc(NC(=S)N(CCCN2CCOCC2)Cc2ccco2)cc1	none (no result: KCNQ2 pot)
Cc1c(C(=O)N(Cc2nccn2C)C(C)C)oc2c(F)cccc12	none
Cn1c(-c2ccc(F)cc2)cnc1NCc1ccc(F)cc1	none (no result: KCNQ2 pot) | Kir21 conf inh 38% | HEK293 Tl flux inactive
CCCCC(CC)CNS(=O)(=O)c1ccc2c(c1)CCN2C(=O)CCC(=O)O (stereo not given)	none (no result: KCNQ2 pot) | Kir21 conf inh inactive | HEK293 Tl flux inactive
Cc1ccc(C2C(/C=C3/SC(=S)NC3=O)=C(c3cccs3)Oc3ccccc32)cc1 (stereo not given)	KCNQ2 pot 5.8 | Kir21 conf inh inactive | HEK293 Tl flux inactive | CHO-K1 Tl ctr inactive | KCNQ1 pot spec inactive | KCNQ2 pot conf inactive | Kir2-1 sel inactive
COc1ccc(CCN2C(=O)CC(C(N)=O)SC2=Nc2ccc(F)cc2)cc1OC (stereo not given)	none (no result: KCNQ2 pot)
CC1OC(Oc2c(-c3cc(O)c(O)c(O)c3)oc3cc(O)cc(O)c3c2=O)C(O)C(O)C1O (stereo not given)	none (no result: KCNQ2 pot)
O=C(COc1cccc(NC(=O)c2cccc([N+](=O)[O-])c2)c1)c1ccc(Br)cc1	KCNQ2 pot 8.9 | Kir21 conf inh inactive | HEK293 Tl flux inactive | CHO-K1 Tl ctr 3.8 | KCNQ1 pot spec inactive | KCNQ2 pot conf 12 | Kir2-1 sel inactive | KCNQ2 W236L MoA inactive
COc1nc(C)cc(C)c1S(=O)(=O)c1ccc(Cl)cc1	none
COc1cccc(C(=O)Nc2sc3c(c2C#N)CCN(C(C)=O)C3)c1	none (no result: KCNQ2 pot)
CC1=NN(C(=O)c2c(Br)cnn2C)C(O)(C(F)(F)F)C1 (stereo not given)	KCNQ2 pot 13.9 | Kir21 conf inh inactive | HEK293 Tl flux inactive | CHO-K1 Tl ctr inactive | KCNQ1 pot spec inactive | KCNQ2 pot conf inactive | Kir2-1 sel inactive
